Screening data as filed in PubChem.
MCF10A rerep – inducers of DNA re-replication in MCF 10A breast cells; MCF 10A DNA re-replication, Hoechst nuclear intensity, 48 h; Potency, µM (doses to about 46.1 µM), most hits filed as activators; hit rate 2.9% among 350,000; note: nearly all actives have a fitted effect of over 50% in size
KCNH2 WT inh – KCNH2 (human, wildtype) channel inhibition | U2OS, BacMam KCNH2, thallium flux FluxOr; active compounds read low | hit rate 0.37% among 340,000 | Q12809 | activity change, % at 1.84 µM;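 active = maximum activity change below -70%; inconclusive = maximum activity change between -70% and -50%; inactive = maximum activity change above -50%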
Target sequence (Q12809 whole entry, looked up): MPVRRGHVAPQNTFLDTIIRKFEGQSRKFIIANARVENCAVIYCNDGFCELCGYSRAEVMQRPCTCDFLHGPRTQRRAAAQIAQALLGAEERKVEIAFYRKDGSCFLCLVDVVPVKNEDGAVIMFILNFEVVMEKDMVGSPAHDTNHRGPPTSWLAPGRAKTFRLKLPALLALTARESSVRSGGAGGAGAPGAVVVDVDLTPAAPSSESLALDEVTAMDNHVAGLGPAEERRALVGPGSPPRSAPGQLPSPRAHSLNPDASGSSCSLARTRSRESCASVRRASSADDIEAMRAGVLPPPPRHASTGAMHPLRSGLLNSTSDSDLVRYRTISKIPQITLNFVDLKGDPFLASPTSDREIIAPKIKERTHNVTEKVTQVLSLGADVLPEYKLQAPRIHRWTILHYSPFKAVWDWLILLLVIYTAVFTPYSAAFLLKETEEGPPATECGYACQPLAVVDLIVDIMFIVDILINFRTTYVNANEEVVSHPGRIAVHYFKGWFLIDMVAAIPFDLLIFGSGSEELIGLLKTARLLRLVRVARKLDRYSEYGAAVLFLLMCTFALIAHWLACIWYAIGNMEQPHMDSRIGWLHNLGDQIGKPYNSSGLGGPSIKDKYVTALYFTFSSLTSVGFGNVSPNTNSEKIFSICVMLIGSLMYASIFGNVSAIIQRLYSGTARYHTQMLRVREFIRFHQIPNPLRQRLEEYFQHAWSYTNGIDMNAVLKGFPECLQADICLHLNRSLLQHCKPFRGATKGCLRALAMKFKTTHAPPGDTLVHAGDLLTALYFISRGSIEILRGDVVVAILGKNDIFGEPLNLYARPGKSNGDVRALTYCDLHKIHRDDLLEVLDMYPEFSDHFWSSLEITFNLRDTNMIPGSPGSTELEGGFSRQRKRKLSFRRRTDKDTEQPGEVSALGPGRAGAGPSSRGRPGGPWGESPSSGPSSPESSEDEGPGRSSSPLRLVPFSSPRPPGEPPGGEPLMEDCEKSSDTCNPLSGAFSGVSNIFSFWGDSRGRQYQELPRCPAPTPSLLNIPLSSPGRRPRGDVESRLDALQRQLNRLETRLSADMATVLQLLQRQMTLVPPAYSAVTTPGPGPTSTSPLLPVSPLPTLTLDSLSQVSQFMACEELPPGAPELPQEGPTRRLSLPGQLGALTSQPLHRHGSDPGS
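U2OS cells transduced with wild-type KCNH2 virus are loaded with FluxOr dye for 45 min, and thallium flux is measured in kinetic reads before and after stimulation buffer. Rate constants are normalized to DMSO controls.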
SW480 rerep – induces DNA re-replication in SW480 colon adenocarcinoma cells; AID 624297; hit rate 1.8% among 340,000; SW480 DNA re-replication, Hoechst DNA content imaging, 48 h; Potency, µM (doses to about 46.1 µM), most hits filed as activators; note: nearly all actives have a fitted effect of over 55% in size
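Treated cells incubate 48 hr (37 C, 5% CO2), are stained 40 min with Hoechst, and nuclear fluorescence is enumerated; a rise in nuclei with high DNA signal marks re-replication.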
KB-3-1 tox – KB-3-1 parental cell cytotoxicity; Potency, µM (highest dose often 46.1 µM), usual class: cytotoxic; hit rate 1.4% among 400,000; KB-3-1 viability, CellTiter-Glo ATP luminescence, 72 h; note: nearly all actives have a fitted effect of over 60% in size
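72 h, 37 °C compound treatment of KB-3-1 parental cells; CellTiter-Glo added, 10 min, luminescence read. Data corrected against DMSO-only plates and normalized before curve fitting.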
KB-V1 MDR tox – kills drug-selected multidrug resistant KB-V1 cells; AID 1347076; KB-V1 MDR cells viability, CellTiter-Glo, 72 h; Potency, µM (series often up to 46.1 µM), actives largely listed as cytotoxic; hit rate 3.4% among 400,000; note: nearly all actives have a fitted effect of over 60% in size
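KB-V1 MDR subline cells in DMEM (phenol-red free, 10% FBS) exposed to compounds in qHTS concentration series for 72 h at 37 degrees C. Viability read by CellTiter-Glo luminescence; concentration-effect curves fitted after normalization and correction.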
KCNH2 3.1 block – blocks the human KCNH2 3.1 channel isoform; activity change, % (tested at about 1.8 µM); AID 720553; U2OS KCNH2 3.1, thallium flux FluxOr; active compounds read low; hit rate 0.95% among 340,000;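 active = maximum activity change below -70%; inconclusive = maximum activity change from -70% to -50%; inactive = maximum activity change above -50%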;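 note: thallium influx rate constant from kinetic fluorescence after stimulation buffer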
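Steps: virus added to U2OS suspension (4 h, RT, dark); medium with 10% FBS added, cells plated, 37 C overnight; FluxOr/Red40 loading buffer 45 min RT; stimulation buffer, 2 min kinetic read; rate constant normalized.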
Numbers stand for hits; ! = not confirmed by another sample; [ ] = dose if it differs, or a comment. Only some compounds are listed: those with a hit (about 7.6% of all), similar ones and a draw of the others. Unless noted, calls come from the whole dose curve; as a rule, active = well fitted curve in the direction sought with a large enough effect; inconclusive = small, poorly fitted or top-dose-only effect, or another doubt; inactive = no such curve, though single readings can be large; an effect the other way counts as inactive or inconclusive.

Screening CC1(C)Cc2c(c(N3CCOCC3)nc3sc(C(=O)Nc4ccc(Cl)cc4)c(N)c23)CO1 returned MCF10A rerep inconclusive, KCNH2 WT inh inactive, SW480 rerep inactive, KB-3-1 tox 16µM!, KB-V1 MDR tox inconclusive and KCNH2 3.1 block inactive.
CC(=O)n1nc(-c2cccc(C)c2)nc1SCC(=O)Nc1ccccc1 was read as MCF10A rerep inactive, KCNH2 WT inh inactive, SW480 rerep inactive, KB-3-1 tox inactive, KB-V1 MDR tox inactive and KCNH2 3.1 block inactive.
Screening Cc1cccc(C)c1OCC(O)CNS(=O)(=O)c1ccccc1C(=O)N1CCCCC1 (centres undefined) returned MCF10A rerep inactive, KCNH2 WT inh inactive, SW480 rerep inactive, KB-3-1 tox inactive, KB-V1 MDR tox 4.61µM and KCNH2 3.1 block inactive.
Screening c1ccc(CSc2nnc(-c3ccco3)o2)cc1 returned MCF10A rerep inactive, KCNH2 WT inh inactive, SW480 rerep inactive, KB-3-1 tox inactive, KB-V1 MDR tox inactive and KCNH2 3.1 block inactive.
Screening CSC1=NC2(CCN(C(=O)NC3CCCCC3)CC2)N=C1c1ccc(C(C)(C)C)cc1 returned KB-3-1 tox inactive and KB-V1 MDR tox inactive.
CCOc1ccc(CNC(=O)CCCn2nc(CC)n3c(cc4occc43)c2=O)cc1 was read as MCF10A rerep inactive, KCNH2 WT inh inactive, SW480 rerep inactive, KB-3-1 tox inactive, KB-V1 MDR tox inactive and KCNH2 3.1 block inactive.
`C=CCc1ccc(OCCOc2cccc3ccc(C)nc23)c(OC)c1` gave MCF10A rerep 11.6µM, KCNH2 WT inh inactive, SW480 rerep inconclusive, KB-3-1 tox inconclusive, KB-V1 MDR tox inconclusive and KCNH2 3.1 block inactive.
`Cn1c(=O)c2c(nc(SCC(=O)NCc3ccc4c(c3)OCO4)n2Cc2ccc(Cl)cc2)n(C)c1=O` gave MCF10A rerep inactive, KCNH2 WT inh inactive, SW480 rerep inactive, KB-3-1 tox inactive, KB-V1 MDR tox 4.11µM and KCNH2 3.1 block inactive.
For CCc1ccc(OCCCC(=O)Nc2cccc(C(=O)O)c2)cc1 the results were MCF10A rerep inactive, KCNH2 WT inh inactive, SW480 rerep 23.1µM, KB-3-1 tox inactive, KB-V1 MDR tox inactive and KCNH2 3.1 block inactive.
`CCOC(=O)c1ccccc1NS(=O)(=O)c1ccc(OCC)cc1` gave MCF10A rerep 13µM, KCNH2 WT inh inactive, SW480 rerep 11.6µM, KB-3-1 tox inconclusive, KB-V1 MDR tox inconclusive and KCNH2 3.1 block inactive.
For C/C=C(/C)C(=O)O[C@@H]1c2c(ccc3ccc(=O)oc23)OC(C)(C)[C@@H]1OC(=O)/C(C)=C\C the results were MCF10A rerep inconclusive, KCNH2 WT inh inactive, SW480 rerep inconclusive, KB-3-1 tox inconclusive, KB-V1 MDR tox inconclusive and KCNH2 3.1 block inactive.
Screening Cc1cnc(NS(=O)(=O)c2ccccc2)c(Br)c1 returned MCF10A rerep inactive, KCNH2 WT inh inactive, SW480 rerep inactive, KB-3-1 tox inactive, KB-V1 MDR tox inactive and KCNH2 3.1 block inactive.
Screening CN(C)C(=O)CCc1ccc2c3c([nH]c2c1)[C@]1(C)[C@@H](C(=O)N2CCCCC2)C[C@H](CC(=O)NCC24CC5CC(CC(C5)C2)C4)C(=O)N1CC3 returned MCF10A rerep inactive, KCNH2 WT inh inactive, SW480 rerep inactive[9.22 µM], KB-3-1 tox inconclusive, KB-V1 MDR tox inactive and KCNH2 3.1 block inactive.
`Cc1c(C(=O)N2CCN(CCc3ccccc3)CC2)oc2ccccc12` gave MCF10A rerep inconclusive, KCNH2 WT inh inactive, SW480 rerep inactive, KB-3-1 tox inactive, KB-V1 MDR tox 13µM and KCNH2 3.1 block inactive.
CC(C)OCC1CC(CC(=O)Nc2ccc([N+](=O)[O-])cc2)C(=O)O1 (centres undefined) was read as MCF10A rerep inactive, KCNH2 WT inh inactive, SW480 rerep inactive, KB-3-1 tox inactive, KB-V1 MDR tox inactive and KCNH2 3.1 block inactive.
COc1ccc(NS(=O)(=O)c2cc([N+](=O)[O-])ccc2N/N=C\c2c(C)[nH]c3ccccc23)cc1 was read as MCF10A rerep 9.2µM, KCNH2 WT inh inactive, SW480 rerep inactive, KB-3-1 tox inconclusive, KB-V1 MDR tox inconclusive and KCNH2 3.1 block inactive.
Screening C#CCOC(=O)c1ccc(-n2cncn2)nc1 returned MCF10A rerep inactive, KCNH2 WT inh inactive, SW480 rerep inactive, KB-3-1 tox inactive, KB-V1 MDR tox inconclusive and KCNH2 3.1 block inactive.
Cn1nc(N)nc1N1CCN(c2ccc(F)cc2)CC1 was read as MCF10A rerep inactive, KCNH2 WT inh inactive, SW480 rerep inactive, KB-3-1 tox inactive, KB-V1 MDR tox inactive and KCNH2 3.1 block inactive.
Screening Cn1c(=O)c2c(n3cnnc13)-c1ccccc1CC21CCCC1 returned MCF10A rerep inactive, KCNH2 WT inh inactive, SW480 rerep inactive, KB-3-1 tox inactive, KB-V1 MDR tox 23µM and KCNH2 3.1 block inactive.
Screening CCSc1nnc(NC(=O)c2nc(-c3ccccc3)n(-c3ccccc3)n2)s1 returned MCF10A rerep 10µM, KCNH2 WT inh inactive, SW480 rerep inactive, KB-3-1 tox inactive, KB-V1 MDR tox inconclusive and KCNH2 3.1 block inactive.
`CC(=O)c1ccc(OCCCC(=O)Nc2cccc(S(=O)(=O)N(C)C)c2)cc1` gave MCF10A rerep inactive, KCNH2 WT inh inactive, SW480 rerep inactive, KB-3-1 tox inconclusive, KB-V1 MDR tox 13µM and KCNH2 3.1 block inactive.
CCOc1ccccc1NC(=O)CSc1nnnn1-c1ccccc1 was read as MCF10A rerep inactive, KCNH2 WT inh inactive, SW480 rerep inactive, KB-3-1 tox inactive, KB-V1 MDR tox 9.2µM and KCNH2 3.1 block inactive.
N#CC1(NC(=O)Cn2ncc(Cl)c(Cl)c2=O)CCCCC1 was read as MCF10A rerep 4.5µM, KCNH2 WT inh inactive, SW480 rerep inactive, KB-3-1 tox inconclusive, KB-V1 MDR tox inactive and KCNH2 3.1 block inactive.
`O=C(c1ccccc1)c1ccc(OCCCN2CCCC2)cc1` gave MCF10A rerep inconclusive, KCNH2 WT inh inactive, SW480 rerep inactive, KB-3-1 tox inactive, KB-V1 MDR tox inactive and KCNH2 3.1 block inactive.
Screening Cc1cc(C)nc(SCC(=O)Nc2ncc(C(F)(F)F)cc2Cl)n1 returned MCF10A rerep inactive, KCNH2 WT inh inactive, SW480 rerep inactive, KB-3-1 tox inconclusive, KB-V1 MDR tox inactive and KCNH2 3.1 block inactive.
`C[C@H](NC(=O)c1ccco1)C(=O)Nc1nc(-c2ccccn2)cs1` gave MCF10A rerep inactive, KCNH2 WT inh inactive, SW480 rerep inconclusive, KB-3-1 tox inactive, KB-V1 MDR tox 4.1µM and KCNH2 3.1 block inactive.
For COc1ccc(CNC(=O)C2CCCN(C(=O)Nc3ccccc3OC)C2)cc1 (centres undefined) the results were MCF10A rerep inactive, KCNH2 WT inh inactive, SW480 rerep inactive, KB-3-1 tox inactive, KB-V1 MDR tox inactive and KCNH2 3.1 block inactive.
For COc1cccc(CNC(=O)c2ccc3c(c2)N(C)C(=O)C2CCCCN32)c1 (centres undefined) the results were KB-3-1 tox inactive and KB-V1 MDR tox inactive.
`COc1ccc(CCN(C)C(=O)COC(=O)/C=C/c2ccc(C)o2)cc1OC` gave MCF10A rerep inactive, KCNH2 WT inh inactive, SW480 rerep inactive, KB-3-1 tox inactive, KB-V1 MDR tox inactive and KCNH2 3.1 block inactive.
